Experimental data reported in the supplement of paper PMC10849652.
The full data set covers some 7,900 targets. This sample favours those with a hit. About 0.6% of all pairs of compound and target were hits. Values without a mark were called inactive.

Experiments:
Experiment in all cases: log2 fold change, soluble protein after heating vs DMSO (PISA); higher = thermal stabilisation; K562 cells, 10 uM, 30 min; active = over 0.2 and 3.5 SD of the protein, either way, in both replicates (recomputed)
[1] = compound: Cc1ccc(NC(=O)c2ccc(CN3CC[C@H](N(C)C)C3)c(C(F)(F)F)c2)cc1Nc1nccc(-c2cncnc2)n1 [bafetinib]
Outline: (§1)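 Soluble protein was quantified by TMTpro 16plex LC-MS/MS after channel sums were equalised. It was obtained as the supernatant after 21,000xg for 90 min from pooled aliquots of K562 cells (2×10^6 cells/mL, 10 μM compound, 30 min) heated for 3 min across 48°C-58°C and extracted in PBS with 0.5% NP-40 at 4°C. Thermal stability values are relative to control samples and come from duplicates. They are given as log2 fold changes.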

[2] = compound: Cc1cccc(CC(=O)N2CCc3c2ccc(-c2cn(C)c4ncnc(N)c24)c3F)n1
Outline: as §1

[3] = compound: Cc1cn(-c2cc(NC(=O)c3ccc(C)c(Nc4nccc(-c5cccnc5)n4)c3)cc(C(F)(F)F)c2)cn1 [nilotinib]
Outline: as §1

[4] = compound: Cc1nc(Nc2n[nH]c3c2CN(C(=O)N[C@H](CN(C)C)c2ccccc2)C3(C)C)c2sccc2n1
Outline: as §1

[5] = compound: Cc1nc(Nc2ncc(C(=O)Nc3c(C)cccc3Cl)s2)cc(N2CCN(CCO)CC2)n1 [dasatinib]
Outline: as §1

[6] = compound: Cc1ncc(-c2ccnc(Nc3ccc(S(C)(=O)=O)cc3)n2)n1C(C)C
Outline: as §1

[7] = compound: Cn1cc(-c2ccc3c(c2)CCN3C(=O)Cc2cccc(C(F)(F)F)c2)c2c(N)ncnc21
Outline: as §1

[8] = compound: Cn1cc(-c2ccc3nnc(C(F)(F)c4ccc5ncccc5c4)n3n2)cn1
Outline: as §1

[9] = compound: Cn1cncc1[C@@](N)(c1ccc(Cl)cc1)c1ccc2c(c1)c(-c1cccc(Cl)c1)cc(=O)n2C [tipifarnib]
Outline: as §1

[10] = compound: FC(F)(F)c1ccc(/C=C/c2nc(COc3ccc(CCCCn4ccnn4)cc3)co2)cc1 [mubritinib]
Outline: as §1

[11] = compound: NC(=O)Nc1cc(-c2cccc(F)c2)sc1C(=O)N[C@H]1CCCNC1
Outline: as §1

[12] = compound: NC(=O)c1cnc(N[C@@H]2CCCC[C@@H]2N)nc1Nc1cccc(-n2nccn2)c1
Outline: as §1

[13] = compound: NC1(c2ccc(-c3nc4ccn5c(=O)[nH]nc5c4cc3-c3ccccc3)cc2)CCC1
Outline: as §1

[14] = compound: NCC(=O)Nc1ccc(-n2nc(C(F)(F)F)cc2-c2ccc3c(ccc4ccccc43)c2)cc1
Outline: as §1

[15] = compound: Nc1ccccc1NC(=O)c1ccc(CNC(=O)OCc2cccnc2)cc1 [entinostat]
Outline: as §1

[16] = compound: O=C(CCCCCCC(=O)Nc1ccccc1)NO [vorinostat]
Outline: as §1

[17] = compound: O=C(CCCCCCNC(=O)c1cnc(N(c2ccccc2)c2ccccc2Cl)nc1)NO [citarinostat]
Outline: as §1

[18] = compound: O=C(O)c1ccc2c(c1)nc(Nc1cccc(Cl)c1)c1ccncc12 [silmitasertib]
Outline: as §1

[19] = compound: O=C1NC(=O)C(c2cnc3ccccn23)=C1c1cn2c3c(cc(F)cc13)CN(C(=O)N1CCCCC1)CC2
Outline: as §1

[20] = compound: c1cc(OCCN2CCCCC2)cc(-c2n[nH]c3ccc(-c4nnc[nH]4)cc23)c1
Outline: as §1

Chain of UniProt Q96CF2 (Q96CF2 whole entry, looked up): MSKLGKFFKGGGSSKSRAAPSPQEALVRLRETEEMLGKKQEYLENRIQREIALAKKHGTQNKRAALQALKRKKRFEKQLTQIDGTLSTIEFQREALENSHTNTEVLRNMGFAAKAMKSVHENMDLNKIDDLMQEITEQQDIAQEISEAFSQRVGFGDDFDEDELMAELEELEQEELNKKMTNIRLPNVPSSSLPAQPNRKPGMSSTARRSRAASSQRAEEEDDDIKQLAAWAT
Chain of UniProt Q96JM3 (Q96JM3 whole entry, looked up): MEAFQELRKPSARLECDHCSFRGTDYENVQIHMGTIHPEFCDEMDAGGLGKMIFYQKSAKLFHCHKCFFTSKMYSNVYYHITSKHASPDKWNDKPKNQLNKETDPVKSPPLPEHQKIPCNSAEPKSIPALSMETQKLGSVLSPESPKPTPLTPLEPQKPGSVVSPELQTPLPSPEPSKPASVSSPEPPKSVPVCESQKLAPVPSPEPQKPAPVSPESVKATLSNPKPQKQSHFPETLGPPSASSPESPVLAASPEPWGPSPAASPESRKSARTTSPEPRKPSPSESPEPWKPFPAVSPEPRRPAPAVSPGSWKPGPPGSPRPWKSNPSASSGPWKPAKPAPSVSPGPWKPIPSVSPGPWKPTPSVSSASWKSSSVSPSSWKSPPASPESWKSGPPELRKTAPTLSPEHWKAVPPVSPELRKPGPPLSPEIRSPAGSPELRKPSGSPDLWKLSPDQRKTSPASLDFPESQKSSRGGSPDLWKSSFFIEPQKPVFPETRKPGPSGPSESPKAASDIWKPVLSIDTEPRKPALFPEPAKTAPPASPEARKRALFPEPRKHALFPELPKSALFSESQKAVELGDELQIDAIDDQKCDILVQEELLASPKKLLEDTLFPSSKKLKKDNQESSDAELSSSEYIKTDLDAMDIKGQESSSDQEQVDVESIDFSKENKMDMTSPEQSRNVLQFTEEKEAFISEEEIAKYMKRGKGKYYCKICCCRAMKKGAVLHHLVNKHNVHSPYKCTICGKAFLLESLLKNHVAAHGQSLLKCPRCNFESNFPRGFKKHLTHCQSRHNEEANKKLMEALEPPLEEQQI
Chain of UniProt Q96KA5 (Q96KA5 whole entry, looked up): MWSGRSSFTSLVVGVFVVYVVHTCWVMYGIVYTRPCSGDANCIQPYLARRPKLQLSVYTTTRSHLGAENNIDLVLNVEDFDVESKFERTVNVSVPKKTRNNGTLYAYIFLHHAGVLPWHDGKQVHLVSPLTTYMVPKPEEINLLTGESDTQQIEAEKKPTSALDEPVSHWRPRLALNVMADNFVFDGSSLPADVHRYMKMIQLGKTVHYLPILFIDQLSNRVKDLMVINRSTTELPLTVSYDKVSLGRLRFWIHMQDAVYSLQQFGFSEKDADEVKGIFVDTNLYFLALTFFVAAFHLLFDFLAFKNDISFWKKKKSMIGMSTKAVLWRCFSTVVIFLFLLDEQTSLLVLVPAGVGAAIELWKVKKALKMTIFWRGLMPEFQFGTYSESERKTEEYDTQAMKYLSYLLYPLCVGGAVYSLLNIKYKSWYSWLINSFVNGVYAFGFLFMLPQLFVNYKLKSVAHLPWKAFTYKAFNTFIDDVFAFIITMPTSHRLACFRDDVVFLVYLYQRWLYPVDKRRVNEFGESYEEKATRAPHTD
Chain of UniProt Q86X83 (Q86X83 whole entry, looked up): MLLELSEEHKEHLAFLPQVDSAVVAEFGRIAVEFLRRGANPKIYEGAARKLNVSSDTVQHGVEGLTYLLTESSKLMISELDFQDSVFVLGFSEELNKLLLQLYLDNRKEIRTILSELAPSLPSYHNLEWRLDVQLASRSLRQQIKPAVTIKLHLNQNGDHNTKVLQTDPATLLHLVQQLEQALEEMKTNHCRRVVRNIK
Chain of UniProt P60033 (P60033 whole entry, looked up): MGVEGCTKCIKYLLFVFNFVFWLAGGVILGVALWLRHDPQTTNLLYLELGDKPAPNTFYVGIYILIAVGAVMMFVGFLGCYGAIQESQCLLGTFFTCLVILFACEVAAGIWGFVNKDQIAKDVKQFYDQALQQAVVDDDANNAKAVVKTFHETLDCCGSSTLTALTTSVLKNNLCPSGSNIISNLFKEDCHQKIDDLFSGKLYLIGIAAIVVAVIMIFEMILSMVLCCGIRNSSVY
Chain of UniProt Q13057 (Q13057 whole entry, looked up): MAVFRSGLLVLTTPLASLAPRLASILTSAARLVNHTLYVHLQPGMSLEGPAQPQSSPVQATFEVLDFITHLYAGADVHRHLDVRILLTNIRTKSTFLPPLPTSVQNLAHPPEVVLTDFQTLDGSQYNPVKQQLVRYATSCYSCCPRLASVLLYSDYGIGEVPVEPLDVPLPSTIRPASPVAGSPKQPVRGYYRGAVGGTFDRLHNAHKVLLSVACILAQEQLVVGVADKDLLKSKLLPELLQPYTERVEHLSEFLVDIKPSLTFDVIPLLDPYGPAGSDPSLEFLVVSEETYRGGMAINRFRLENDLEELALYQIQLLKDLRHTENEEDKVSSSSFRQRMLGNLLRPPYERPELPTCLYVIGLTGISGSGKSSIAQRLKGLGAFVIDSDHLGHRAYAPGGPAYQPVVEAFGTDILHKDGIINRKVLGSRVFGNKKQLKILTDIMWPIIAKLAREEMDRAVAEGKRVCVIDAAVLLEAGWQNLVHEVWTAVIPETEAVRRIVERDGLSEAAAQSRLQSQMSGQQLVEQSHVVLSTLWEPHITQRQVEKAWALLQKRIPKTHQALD
Chain of UniProt P19397 (P19397 whole entry, looked up): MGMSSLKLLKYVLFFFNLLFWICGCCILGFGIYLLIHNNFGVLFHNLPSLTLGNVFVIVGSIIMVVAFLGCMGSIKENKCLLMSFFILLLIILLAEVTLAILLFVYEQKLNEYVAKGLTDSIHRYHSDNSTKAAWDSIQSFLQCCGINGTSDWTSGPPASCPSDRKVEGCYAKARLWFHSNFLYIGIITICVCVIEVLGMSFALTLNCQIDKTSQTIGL
Chain of UniProt P51946 (P51946 whole entry, looked up): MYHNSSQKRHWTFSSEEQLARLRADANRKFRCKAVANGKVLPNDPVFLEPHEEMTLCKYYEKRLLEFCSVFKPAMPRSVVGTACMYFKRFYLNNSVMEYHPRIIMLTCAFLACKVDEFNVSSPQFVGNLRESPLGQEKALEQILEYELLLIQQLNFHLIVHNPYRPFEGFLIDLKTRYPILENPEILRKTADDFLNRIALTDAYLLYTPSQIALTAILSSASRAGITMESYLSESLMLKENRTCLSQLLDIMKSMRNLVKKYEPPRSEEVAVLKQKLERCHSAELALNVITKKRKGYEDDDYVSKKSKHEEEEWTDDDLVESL
Chain of UniProt P67870 (P67870 whole entry, looked up): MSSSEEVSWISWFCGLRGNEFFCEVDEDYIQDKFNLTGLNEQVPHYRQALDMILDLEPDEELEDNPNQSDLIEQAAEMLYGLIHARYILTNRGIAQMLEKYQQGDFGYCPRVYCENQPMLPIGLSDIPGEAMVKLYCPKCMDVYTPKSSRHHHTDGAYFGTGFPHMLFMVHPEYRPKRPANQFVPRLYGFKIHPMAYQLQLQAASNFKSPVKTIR
Chain of UniProt Q9NYV4 (Q9NYV4 whole entry, looked up): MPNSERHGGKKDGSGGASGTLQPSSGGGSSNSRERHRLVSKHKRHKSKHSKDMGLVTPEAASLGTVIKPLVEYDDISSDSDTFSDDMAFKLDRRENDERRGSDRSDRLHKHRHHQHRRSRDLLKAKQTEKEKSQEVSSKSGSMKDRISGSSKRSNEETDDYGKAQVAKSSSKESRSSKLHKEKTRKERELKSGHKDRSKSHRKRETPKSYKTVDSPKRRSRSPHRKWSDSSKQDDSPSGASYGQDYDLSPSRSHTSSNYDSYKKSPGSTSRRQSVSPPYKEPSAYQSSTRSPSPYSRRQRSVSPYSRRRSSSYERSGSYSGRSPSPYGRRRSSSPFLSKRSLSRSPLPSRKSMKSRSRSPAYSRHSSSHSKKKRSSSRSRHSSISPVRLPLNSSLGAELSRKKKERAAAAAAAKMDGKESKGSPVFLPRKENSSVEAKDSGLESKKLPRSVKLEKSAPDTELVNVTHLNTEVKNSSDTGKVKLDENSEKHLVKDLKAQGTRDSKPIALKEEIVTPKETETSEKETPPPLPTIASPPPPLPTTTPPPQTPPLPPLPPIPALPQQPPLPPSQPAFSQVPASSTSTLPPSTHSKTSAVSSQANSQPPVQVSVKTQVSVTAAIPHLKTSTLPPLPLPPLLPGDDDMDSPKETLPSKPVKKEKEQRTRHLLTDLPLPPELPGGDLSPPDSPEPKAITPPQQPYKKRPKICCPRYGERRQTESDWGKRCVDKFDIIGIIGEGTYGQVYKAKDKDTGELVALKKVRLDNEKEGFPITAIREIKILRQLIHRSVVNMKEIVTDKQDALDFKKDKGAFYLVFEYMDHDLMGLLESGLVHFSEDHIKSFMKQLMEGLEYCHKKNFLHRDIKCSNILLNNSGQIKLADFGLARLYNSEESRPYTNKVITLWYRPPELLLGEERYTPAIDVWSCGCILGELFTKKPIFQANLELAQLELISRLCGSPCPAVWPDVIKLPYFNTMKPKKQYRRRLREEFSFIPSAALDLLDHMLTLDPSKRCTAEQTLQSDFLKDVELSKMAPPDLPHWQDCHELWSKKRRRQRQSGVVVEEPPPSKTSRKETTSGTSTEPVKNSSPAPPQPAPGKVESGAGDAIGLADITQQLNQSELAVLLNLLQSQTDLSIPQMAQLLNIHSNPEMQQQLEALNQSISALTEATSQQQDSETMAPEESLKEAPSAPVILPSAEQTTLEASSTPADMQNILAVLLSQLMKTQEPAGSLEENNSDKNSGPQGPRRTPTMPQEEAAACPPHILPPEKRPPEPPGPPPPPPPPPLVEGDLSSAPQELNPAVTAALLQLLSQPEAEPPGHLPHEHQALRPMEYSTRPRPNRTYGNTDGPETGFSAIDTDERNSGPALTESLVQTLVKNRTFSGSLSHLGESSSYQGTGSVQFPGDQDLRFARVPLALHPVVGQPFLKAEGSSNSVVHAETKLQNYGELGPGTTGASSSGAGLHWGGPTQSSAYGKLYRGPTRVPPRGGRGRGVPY

Target | log2 fold change [1] | log2 fold change [2] | log2 fold change [3] | log2 fold change [4] | log2 fold change [5] | log2 fold change [6] | log2 fold change [7] | log2 fold change [8] | log2 fold change [9] | log2 fold change [10] | log2 fold change [11] | log2 fold change [12] | log2 fold change [13] | log2 fold change [14] | log2 fold change [15] | log2 fold change [16] | log2 fold change [17] | log2 fold change [18] | log2 fold change [19] | log2 fold change [20]
CSNK2B (UniProt P67870) | 0.036 | 0.014 | 0.052 | 0.018 | 0.015 | -0.05 | 0.038 | -0.01 | -0.042 | -0.017 | -0.017 | 0 | 0.006 | 0.084 | -0.008 | 0.021 | 0.036 | 0.377 (active) | -0.011 | -0.02
CCNH (UniProt P51946) | -0.064 | -0.01 | -0.008 | 0.113 | 0.023 | -0.056 | -0.005 | 0.005 | 0.051 | 0.08 | -0.043 | -0.009 | 0.024 | -0.02 | -0.006 | -0.028 | 0.015 | 0.02 | -0.083 | -0.027
CD81 (UniProt P60033) | 0.089 | -0.026 | 0.051 | 0.016 | 0.079 | -0.015 | 0.108 | 0.131 | 0.041 | 0.05 | -0.051 | 0.222 | 0.21 | 0.231 | -0.028 | -0.074 | 0.065 | 0.052 | 0.066 | -0.166
CKB (UniProt P12277) | 0.02 | 0.02 | 0.051 | 0.037 | -0.142 | -0.008 | 0.081 | 0.01 | -0.057 | 0.062 | -0.035 | -0.02 | -0.117 | -0.033 | -0.001 | -0.023 | -0.046 | -0.117 | -0.04 | -0.018
CDK12 (UniProt Q9NYV4) | 0.298 | 0.079 | 0.136 | -0.631 (active) | 0.23 | -0.301 | -0.484 | -0.123 | 0.156 | -0.043 | -0.002 | 0.005 | 0.06 | 0.01 | 0.005 | 0.089 | -0.051 | -0.081 | 0.179 | -0.242
CNOT4 isoform 6 (UniProt O95628) | -0.088 | -0.036 | -0.024 | -0.042 | -0.034 | -0.003 | 0.021 | 0.033 | 0.027 | 0.023 | 0.033 | -0.046 | -0.074 | -0.026 | -0.009 | 0.052 | 0.038 | 0.023 | -0.043 | -0.037
CLPTM1L (UniProt Q96KA5) | -0.186 | 0.07 | -0.103 | 0.009 | -0.045 | -0.016 | -0.042 | 0.011 | -0.056 | 0.02 | -0.007 | 0.007 | -0.148 | -0.019 | 0.025 | 0.023 | 0.044 | 0.02 | -0.072 | 0.002
CHMP4C (UniProt Q96CF2) | -0.01 | -0.003 | -0.03 | -0.021 | -0.027 | 0 | -0.008 | 0.041 | -0.015 | 0.039 | -0.003 | -0.005 | -0.089 | -0.043 | 0.041 | 0.02 | -0.138 | 0.028 | -0.22 | 0.052
CASP3 (UniProt P42574) | -0.031 | -0.042 | 0.013 | -0.012 | 0.002 | -0.007 | 0.008 | -0.022 | -0.055 | 0.007 | 0.051 | 0.053 | 0.075 | 0.043 | -0.029 | 0 | -0.043 | -0.057 | 0.018 | -0.051
CD53 (UniProt P19397) | 0.091 | -0.418 (active) | 0.069 | 0.002 | 0.078 | -0.003 | 0.145 | 0.125 | 0.057 | 0.081 | -0.15 | 0.196 | 0.133 | 0.014 | -0.044 | -0.219 | 0.013 | -0.046 | -0.037 | -0.12
COMMD2 (UniProt Q86X83) | 0.162 | -0.066 | -0.132 | -0.069 | -0.177 | 0.097 | -0.099 | 0.057 | 0.025 | 0.101 | -0.007 | -0.034 | -0.098 | 0.039 | -0.062 | 0.049 | 0.011 | 0.053 | 0.011 | -0.08
COASY isoform 2 (UniProt Q13057) | -0.009 | 0.089 | -0.19 | 0.001 | -0.132 | 0.005 | 0.037 | -0.062 | -0.102 | -0.196 | 0 | 0.004 | -0.138 | -0.004 | 0.018 | 0.063 | 0.054 | 0.042 | -0.004 | -0.01
CHAMP1 (UniProt Q96JM3) | -0.134 | 0.049 | 0 | -0.132 | -0.092 | -0.123 | 0.026 | 0.067 | 0.014 | 0.056 | -0.034 | -0.136 | 0.007 | -0.031 | 0.001 | 0.137 | -0.007 | -0.02 | -0.051 | -0.078
CIZ1 (UniProt Q9ULV3) | -0.063 | 0.013 | 0.016 | -0.181 | -0.016 | -0.063 | 0.021 | -0.066 | 0.008 | 0.019 | -0.031 | -0.087 | -0.053 | -0.022 | -0.032 | 0.036 | 0.023 | 0.026 | 0.074 | -0.045
CPT1A (UniProt P50416) | 0.171 | 0.006 | 0.058 | 0.021 | -0.042 | -0.107 | -0.024 | -0.036 | 0.187 | -0.05 | -0.068 | -0.012 | 0.117 | -0.001 | -0.005 | -0.017 | 0.053 | 0.037 | -0.014 | 0.071
CPSF3 (UniProt Q9UKF6) | -0.052 | 0.041 | -0.006 | -0.073 | -0.082 | -0.023 | -0.071 | -0.023 | -0.027 | 0.02 | 0.001 | -0.05 | -0.032 | -0.058 | -0.002 | 0.016 | 0.026 | 0.129 | -0.006 | -0.075
